This is part of a sample that, as a whole, favours compounds with a hit. Of some 83,000 tested, about 20% had one in any assay.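 Assay: single dose, 48 h. Readout: percent growth (0 = no net growth; negative = cell death). Active: <10.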 Values without a mark were called inactive. Activity calls are given as the source filed them.

Test systems include HCT-15 colon; HT29 colon; SNB-75 CNS; SNB-19 CNS; U251 CNS; PC-3 prostate; SK-MEL-5 melanoma; UACC-62 melanoma; LOX IMVI melanoma; SK-MEL-28 melanoma; SK-MEL-2 melanoma; EKVX NSCLC; SN12C renal; UO-31 renal; TK-10 renal; ACHN renal; A498 renal; CCRF-CEM leukemia; MOLT-4 leukemia; CAKI-1 renal.
Common to all, as to experiment: NCI-60 one-dose screen, 48 h (100 = growth as untreated, 0 = no growth, -100 = all killed)
Common to all, as to conditions: 10 µM unless noted

In the case of `COc1c(N2CC3CCCNC3C2)c(F)cc2c(=O)c(C(=O)N/N=C/c3ccc(F)cc3)cn(C3CC3)c12` (stereo unspecified), the growth with HCT-15 colon was 45.9%; in the test with HT29 colon, 45.9%; in the test on SNB-75 CNS it was 83.6%; in the test on SNB-19 CNS it was 99.5%; in the test with U251 CNS, 81.4%; in the test on PC-3 prostate, 76.4%. Further, the growth is 82.7% with SK-MEL-5 melanoma; 80.2% with UACC-62 melanoma; 46.1% in the test with LOX IMVI melanoma; 81% with SK-MEL-28 melanoma; 100% in the test on SK-MEL-2 melanoma; 90% with EKVX NSCLC. The growth in the test with SN12C renal was 88.4%; in the test on UO-31 renal it was 80.7%; in the test on TK-10 renal, 101%; in the test with ACHN renal, 104%; with A498 renal, 59.9%; in the test with CCRF-CEM leukemia it was 63.8%. Besides, the growth with MOLT-4 leukemia was 63.1%.
Turning to `NC(N)=Nc1ccc(Oc2cccc(NC(N)=Nc3ccc(Br)cc3)c2)cn1`, the growth in the test on HCT-15 colon is 85.4%; in the test with HT29 colon, 59.7%; in the test with SNB-75 CNS, 68.6%; in the test with SNB-19 CNS, 18.8%; in the test with U251 CNS, 43.1%; with PC-3 prostate, 38.2%. The growth with SK-MEL-5 melanoma is 35.6%; in the test with UACC-62 melanoma, 63.2%; in the test on LOX IMVI melanoma, 0.0918% (active); in the test on SK-MEL-28 melanoma, 82.9%; in the test with SK-MEL-2 melanoma it was 84.3%; with EKVX NSCLC, 62%. The growth is 20.6% with SN12C renal; 85% with UO-31 renal; 69.1% with TK-10 renal; 95.5% with ACHN renal; 64.3% in the test with A498 renal; 58.5% with CCRF-CEM leukemia. The growth with MOLT-4 leukemia is 65%.
Turning to `CC(=O)Nc1cccc(Nc2nc(N[C@H](C)c3ccccc3)c3ccccc3n2)c1`, the growth in the test with HCT-15 colon was 41.5%; in the test with HT29 colon, 41.1%; in the test on SNB-75 CNS, 30.6%; with SNB-19 CNS, 74%; in the test with U251 CNS, 74.4%; with PC-3 prostate, 45.5%. Also, the growth with SK-MEL-5 melanoma was 38.8%; in the test on UACC-62 melanoma it was 65.5%; in the test on LOX IMVI melanoma, 45.6%; in the test with SK-MEL-28 melanoma, 74.6%; in the test with SK-MEL-2 melanoma, 73.6%; in the test with EKVX NSCLC, 52%. In addition, the growth in the test on SN12C renal is 53.9%; with UO-31 renal, 40.5%; with TK-10 renal, 68.1%; in the test with ACHN renal, 77.9%; in the test with CAKI-1 renal, 35.8%; with A498 renal, 22.8%. Besides, in the test with MOLT-4 leukemia, the growth was 16.8%.
Regarding `O=C(NCCn1ccnc1)c1ccc(-c2nc3ccc4[nH]ncc4c3c3c2CCCC3)cc1`, the growth was 97.5% in the test with HCT-15 colon; 88.4% in the test on HT29 colon; 52.6% in the test with SNB-75 CNS; 55.6% with SNB-19 CNS; 58.6% with U251 CNS; 47.6% in the test on PC-3 prostate. The growth in the test with SK-MEL-5 melanoma is 89.9%; with UACC-62 melanoma it was 28.8%; in the test on LOX IMVI melanoma, 66.3%; in the test with SK-MEL-28 melanoma it was 62.4%; in the test on SK-MEL-2 melanoma it was 45.3%; in the test on EKVX NSCLC, 87.6%. The growth in the test with SN12C renal was 81.6%; in the test with UO-31 renal, 92.4%; in the test with TK-10 renal, 77.7%; in the test with ACHN renal, 88.4%; in the test on A498 renal it was 73.5%; in the test with CCRF-CEM leukemia, 19.5%. In the test on MOLT-4 leukemia, the growth was 29.1%.
Consider `COc1ccc(NCc2cn(-c3ccc(C(=O)O)cc3)nc2-c2cc(C(F)(F)F)cc(C(F)(F)F)c2)cc1`, for which the growth with HCT-15 colon was 88.8%; with HT29 colon, 99.1%; with SNB-75 CNS, 91.9%; with SNB-19 CNS it was 94.9%; with U251 CNS, 102%; in the test on PC-3 prostate, 93%. The growth was 98.8% with SK-MEL-5 melanoma; 97.3% in the test on UACC-62 melanoma; 99.5% in the test on LOX IMVI melanoma; 107% in the test on SK-MEL-28 melanoma; 101% in the test with SK-MEL-2 melanoma; 90.3% in the test on EKVX NSCLC. The growth in the test with UO-31 renal was 93.1%; in the test with TK-10 renal, 110%; in the test with ACHN renal it was 102%; in the test with CAKI-1 renal, 81.5%; in the test with A498 renal, 72.1%; in the test on CCRF-CEM leukemia, 95.9%.
Take `CN1CCN(Cc2ccc(NC(=O)c3cncc(C#Cc4cnc5ccc(OCC6(C)COC6)nn45)c3)cc2C(F)(F)F)CC1`: the growth is -78.6% (active) with HCT-15 colon; -37.5% (active) in the test with HT29 colon; -68.7% (active) in the test with SNB-75 CNS; -86.1% (active) with SNB-19 CNS; -62% (active) with U251 CNS; -69% (active) in the test on PC-3 prostate. Moreover, the growth is -93.2% (active) with SK-MEL-5 melanoma; -90.5% (active) in the test on UACC-62 melanoma; -93.5% (active) with LOX IMVI melanoma; -89.2% (active) in the test on SK-MEL-28 melanoma; -75.7% (active) in the test with SK-MEL-2 melanoma; -83.3% (active) in the test on EKVX NSCLC. Also, the growth in the test with SN12C renal is -76.2% (active); in the test on UO-31 renal, -91.8% (active); in the test on TK-10 renal, -73.7% (active); in the test with ACHN renal, -96.1% (active); in the test on A498 renal, -97.7% (active); with CCRF-CEM leukemia, 1.98% (active). The growth in the test with MOLT-4 leukemia is 1.9% (active).
Take `O=C(O)c1cn(C2CC2)c2cc(N3CCN(C(=O)CN4C(=O)CSC4=O)CC3)c(F)cc2c1=O`: the growth is 112% in the test on HCT-15 colon; 112% with HT29 colon; 45.3% in the test with SNB-75 CNS; 100% with SNB-19 CNS; 115% in the test with U251 CNS; 91.2% with PC-3 prostate. In addition, the growth is 102% with SK-MEL-5 melanoma; 91% in the test with UACC-62 melanoma; 102% in the test with LOX IMVI melanoma; 101% in the test on SK-MEL-28 melanoma; 113% in the test on SK-MEL-2 melanoma; 74.4% in the test on EKVX NSCLC. For the same compound, the growth was 91.7% in the test with SN12C renal; 56.4% in the test with UO-31 renal; 73.5% in the test on TK-10 renal; 93.7% in the test with ACHN renal; 101% in the test on A498 renal; 109% in the test with MOLT-4 leukemia.

Source of the values: PubChem BioAssay (NCI).
